# Pol iota inh: blocks human DNA polymerase iota activity; Q9UNA4; Pol iota fluorescent replication assay, 10 min; Potency, µM (titrated, usually from 115 µM), inactives show top-dose activity, negative = inhibition, hits mostly inhibitors; 390,000 compounds, 1% hits
#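 Fluorescent replication assay read twice, at 0 min and 10 min after adding 50 nM (final) substrate. Enzyme (10 nM) and compounds were first incubated 15 min at room temperature; enzyme-free buffer wells were negative controls.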
# FEN1 inhibitor: blocks human flap endonuclease 1; Recombinant FEN1 flap cleavage, fluorescence, 15 min; P39748; 390,000 compounds, 0.35% hits; Potency, µM (top dose mostly 114 µM), for the others: top-dose activity change, negative = inhibition, actives largely listed as inhibitors; note: % is set by controls: 0 for no effect and ±100 for the full control effect; nearly all actives have a fitted effect of over 65% in size
#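 Recombinant FEN1 (10 nM) was preincubated with pin-transferred compounds for 15 min at room temperature, then flap DNA substrate (50 nM final) was added. Plates were read at 0 and 15 min, and normalized concentration–response data were fitted to a four-parameter Hill equation.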
# POLH inh: blocks human DNA polymerase eta activity; Potency, µM (doses to about 114 µM), without a hit: at the highest dose activity change, negative = inhibition, hits mostly inhibitors; recombinant Pol eta, fluorescent DNA replication assay; Q9Y253; 390,000 compounds, 1.2% hits; note: % is set by controls: 0 for no effect and ±100 for the full control effect
# Target sequence (Q9Y253 whole entry, looked up): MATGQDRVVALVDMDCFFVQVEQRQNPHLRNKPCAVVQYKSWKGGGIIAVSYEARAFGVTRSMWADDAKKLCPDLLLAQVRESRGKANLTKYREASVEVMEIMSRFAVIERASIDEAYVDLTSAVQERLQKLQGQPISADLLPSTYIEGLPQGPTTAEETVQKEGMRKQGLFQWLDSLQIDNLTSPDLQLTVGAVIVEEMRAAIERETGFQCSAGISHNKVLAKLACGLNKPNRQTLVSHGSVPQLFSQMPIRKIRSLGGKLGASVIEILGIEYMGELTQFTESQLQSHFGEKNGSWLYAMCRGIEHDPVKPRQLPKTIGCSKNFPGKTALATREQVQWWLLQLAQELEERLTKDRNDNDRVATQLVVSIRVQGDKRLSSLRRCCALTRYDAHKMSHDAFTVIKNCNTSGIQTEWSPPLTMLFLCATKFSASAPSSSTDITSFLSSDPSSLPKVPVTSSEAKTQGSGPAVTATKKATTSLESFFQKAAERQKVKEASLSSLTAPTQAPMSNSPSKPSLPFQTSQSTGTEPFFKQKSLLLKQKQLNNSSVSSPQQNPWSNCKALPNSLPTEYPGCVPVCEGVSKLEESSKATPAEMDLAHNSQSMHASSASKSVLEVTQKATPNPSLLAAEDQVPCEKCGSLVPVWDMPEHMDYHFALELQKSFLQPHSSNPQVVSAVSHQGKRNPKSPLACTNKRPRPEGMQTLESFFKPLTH
#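 Pol eta at 10 nM preincubated with compounds 15 min at room temperature; reaction started with fluorescent substrate (50 nM final) and read kinetically at 0 and 10 min.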
# POLK inh: DNA polymerase kappa (human) inhibition; Potency, µM (titrated, usually from 107 µM), without a hit: at the top dose activity, negative = inhibition, hits mostly inhibitors; Q9UBT6; 400,000 compounds, 0.53% hits; purified Pol kappa, fluorescent DNA synthesis assay, 10 min; note: % is set by controls: 0 for no effect and ±100 for the full control effect
#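 50 nM final substrate added after 15 min RT preincubation of 10 nM Pol kappa with compound; fluorescence read at 0 and 10 min.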
# Pol beta inh: DNA polymerase beta (human) inhibition. P06746. Pol beta primer extension/strand displacement, fluorescence kinetic. Potency, µM (series often up to 114 µM), for the others: top-dose activity change, negative = inhibition, usual class: inhibitors. 340,000 compounds, 1.3% hits. AID 485314; note: % is set by controls: 0 for no effect and ±100 for the full control effect
#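 Kinetic readout of DNA synthesis with strand displacement by Pol beta. Compound and 10 nM enzyme sit 15 min at room temperature; 50 nM substrate starts the reaction, read immediately and at 10 min.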
# WRN helicase inh: blocks human WRN helicase | Q14191 | WRN helicase unwinding, fluorescent forked duplex, kinetic | Potency, µM (highest dose often 114 µM), inactives show at the highest dose activity change, negative = inhibition, hits mostly inhibitors | 360,000 compounds, 0.46% hits; note: % is set by controls: 0 for no effect and ±100 for the full control effect; nearly all actives have a fitted effect of over 55% in size
#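 Fluorescence dequenching readout, ex 525 nm/em 598 nm, kinetic mode: forked duplex DNA (100 nM final) with adjacent fluorophore and quencher unwound by WRN (20 nM final) with 2 mM ATP. Compound preincubation 15 min, room temperature.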
# * marks the source's active call; other numbers are inactive results; ? = inconclusive; · = no result given; [ ] = dose if it differs, or a comment. The list is not random: actives were taken first. Their share in the collection is about 2.4%. Calls come from the whole dose curve; as a rule, active = well fitted curve in the direction sought with a large enough effect; inconclusive = small, poorly fitted or top-dose-only effect, or another doubt; inactive = no such curve, though single readings can be large; an effect the other way counts as inactive or inconclusive. Potency is the fitted concentration of half-maximal effect.
SMILES,Pol iota inh,FEN1 inhibitor,POLH inh,POLK inh,Pol beta inh,WRN helicase inh
C#CCOCCOCCOCCNc1nc(N2CCN(C(=O)[C@H]([C@@H](C)CC)n3cc([C@@H](N)CC(C)C)nn3)CC2)nc(N2CCN(C(=O)[C@H](CCCCN)n3cc([C@@H](N)CC(C)C)nn3)CC2)n1,14µM*,-4%,-8%,-18%,44%,-1%
COCCN(CCOC)C(=O)c1cc2c(=O)n3ccccc3nc2n1C,?,-13%,-14%,-22%,10µM*,·
COc1ccc(NC(=O)CN(C)C(=O)c2cc(-c3ccccc3)nc3ccccc23)cc1,1%,-18%,-14%,-9%,·,-8%
O=C1/C(=C\c2ccc(O)c(O)c2)Oc2c1ccc(O[C@@H]1O[C@H](CO)[C@@H](O)[C@H](O)[C@H]1O)c2O,22µM*,?,·,32µM*,·,·
Cc1cccc(N2CCN(C(=O)CCS(=O)(=O)c3ccc(Br)cc3)CC2C)c1 (configuration not stated),45µM*,-4%,?,89µM*,25µM*,?
Cc1cncn1CCc1nc2c3ccccc3nc(SCC(=O)Nc3cccc(Cl)c3)n2n1,17%,4%,-12%,5%[60.1 µM],-8%,21%
CCc1ccccc1NC(=O)Cn1nnc(C(=O)NCc2cccs2)c1N,?,-7%,?,-13%,?,-18%
O=[N+]([O-])c1ccc(Cl)c(S(=O)(=O)Nc2ccc3cn[nH]c3c2)c1,29%,11%,-9%,-4%,·,4%
COc1ccc(NC(=O)Cn2nnc3sc4c(c3c2=O)CCCC4)cc1,-5%,-2%,-2%,-21%,-26%,·
O=c1c(C(c2ccc(Br)cc2)c2c(O)nc3n(c2=O)CCCS3)c(O)nc2n1CCCS2,?,-15%,-5%,?,?,-20%
O=S(=O)(Nc1nccs1)c1ccc(NS(=O)(=O)c2c(F)cc(F)c(Cl)c2F)cc1,?,-11%,50µM*,-12%,·,-27%
COc1ccc(N(CC(=O)N/N=C/c2ccco2)S(=O)(=O)c2ccccc2)cc1,?,-13%,89µM*,-22%,8.9µM*,-30%
CC(C)NC(=O)COC(=O)/C=C/c1ccco1,79µM*,6%,?,-32%,40µM*,-8%[57.1 µM]
C#CCOCCOCCOCCNc1nc(N2CCN(C(=O)Cn3cc(CCCN=C(N)N)nn3)CC2)nc(N2CCN(C(=O)Cn3cc(CCCN=C(N)N)nn3)CC2)n1,·,·,·,·,1.6µM*,·
CCCCn1c(=O)[nH]c(=O)c2c1nc(Cn1ncc(Cl)c(Cl)c1=O)n2CCC,25µM*,-1%,56µM*,-8%,50µM*,-23%
O=C1c2cc(Br)ccc2N(Cc2ccc(Br)cc2)S(=O)(=O)C1c1cc(Cl)c(Cl)cc1[N+](=O)[O-] (configuration not stated),?,?,22µM*,?,·,?
CCOc1ccc(-c2cc(-c3nc(-c4ccc(C)cc4)no3)[nH]n2)cc1,2%,7%,-14%,5%,5%,·
NC(N)=NCCC[C@H](N)C(=O)NCC(=O)N[C@@H](CC(=O)O)C(=O)N[C@@H](CO)C(=O)O,·,·,·,12%[60.1 µM],·,·
COc1ccc(Cn2c3nc4ccccc4nc3c3c(=O)n(Cc4ccco4)c(C)nc32)cc1,·,·,·,·,10µM*,·
Nc1c(C(=O)Nc2nc3ccccc3s2)sc2nc(-c3cccs3)ccc12,32µM*,-29%,89µM*,?,-123%,?
S=C(Nc1ccc2nsnc2c1)N1CCCCC1,3.5µM*,-11%,-9%,-10%,2%,-16%
COC(=O)/C=C/c1cccc(N(Cc2ccc(-c3ccc(N(C)C)cc3)cc2)C(=O)C2CCCCC2)c1,·,·,·,6%[60.1 µM],·,·
COc1ccc2c(c1)Cc1sc(NC(=O)c3ccc(Cl)cc3)nc1-2,22µM*,?,-10%,?,0%,·
O=C(/C=C/c1cccnc1)c1cc(F)ccc1O,38%,-5%,-5%,15%,27%,2%
Nc1ccc2c(c1)-c1ccccc1S(=O)(=O)N2,14µM*,?,45µM*,?,-2%,-33%
SMILES,Pol iota inh,FEN1 inhibitor,POLH inh,POLK inh,Pol beta inh,WRN helicase inh
CC(=O)N1CCN(C(=O)CCc2nc3sc4c(c3c(=O)[nH]2)CCCC4)CC1,-8%,14%,-16%,-14%,29%,3%
CC(=O)[C@@]1(O)CC[C@H]2C3CCC4=CC(=O)CC[C@]4(C)C3CC[C@@]21C (some centres not stated),6%[58.9 µM],·,-8%[57.1 µM],·,17%[57.1 µM],·
CCOc1ccc(NC(=O)CCS(=O)(=O)c2cccc3nonc23)cc1,-15%,-4%,-11%,-5%,7%,·
O=c1cc(CSc2ccc(Cl)cc2)[nH]c2[nH]n(-c3ccccc3)c(=O)c12,?,10%,-16%,?,40µM*,-20%
O=C(CN1CCCN(S(=O)(=O)c2ccc(Br)cc2)CC1)Nc1cccc(C(F)(F)F)c1,?,-17%,-16%,-1%,15%,·
CCOc1cccc(C(=O)N/N=C/c2ccoc2)c1,-5%,19%,-16%,-15%,?,-8%
CN1C(=O)/C(=N\OC(=O)c2cccc3ccccc23)c2ccccc21,32µM*,-3%,1%,-6%,46%,57%[57.1 µM]
CCc1ccccc1NC(=O)Cn1nnc(C(=O)NCc2ccccc2Cl)c1N,89µM*,16%,-15%,?,71µM*,·
Cc1cc(C)cc(Nc2cc(=O)n(C3CCCCC3)c(=O)[nH]2)c1,-3%,0%,?,-13%,45µM*,-17%
COc1ccc(C(=O)Nc2ncnc3nc[nH]c23)cc1,-1%,3%,·,-11%,·,·
COc1ccc(NC(=O)Cn2nnc(C(=O)NCCc3ccccc3)c2N)c(OC)c1,?,?,35µM*,-8%,-25%,-1%[11.6 µM]
CC(=O)c1cccc(NC(=O)c2cc3c(s2)-c2c(C)cccc2OC3)c1,-11%,12%,-4%,-3%,14%,·
CC1CCN(c2c(NCc3ccc(C(=O)NCCc4ccc(Cl)cc4)cc3)c(=O)c2=O)CC1,?,-6%,-13%,-20%,32µM*,-4%
COc1ccc(S(=O)(=O)Nc2ccc3oc4c(c3c2)C(=O)CC(C)(C)C4)cc1,-15%,6%,-2%,-5%,-17%,·
Cc1ccc(NC(=O)CC2Nc3cccc4cccc(c34)NC2=O)cc1 (configuration not stated),5µM*,?,-20%,?,-21%,·

# High-throughput results deposited in PubChem BioAssay by National Center for Advancing Translational Sciences (NCATS).
